The list is not random: actives were taken first. Their share in the collection is about 32%.
CYP2C19 inh: blocks human cytochrome P450 2C19. P33261. CYP2C19 Supersomes, luciferin-H EGE luminescence, 30 min. inhibition, % at 5 µM. 96,000 compounds, 21% hits. AID 778;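 active = CYP2C19 inhibition above a set limit at 5 µM in the primary screen, cut at about 50% in these data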;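 also: plate controls were negative control wells for no effect and 2.5 mM tranylcypromine positive control for full effect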
Target sequence (P33261 whole entry, looked up): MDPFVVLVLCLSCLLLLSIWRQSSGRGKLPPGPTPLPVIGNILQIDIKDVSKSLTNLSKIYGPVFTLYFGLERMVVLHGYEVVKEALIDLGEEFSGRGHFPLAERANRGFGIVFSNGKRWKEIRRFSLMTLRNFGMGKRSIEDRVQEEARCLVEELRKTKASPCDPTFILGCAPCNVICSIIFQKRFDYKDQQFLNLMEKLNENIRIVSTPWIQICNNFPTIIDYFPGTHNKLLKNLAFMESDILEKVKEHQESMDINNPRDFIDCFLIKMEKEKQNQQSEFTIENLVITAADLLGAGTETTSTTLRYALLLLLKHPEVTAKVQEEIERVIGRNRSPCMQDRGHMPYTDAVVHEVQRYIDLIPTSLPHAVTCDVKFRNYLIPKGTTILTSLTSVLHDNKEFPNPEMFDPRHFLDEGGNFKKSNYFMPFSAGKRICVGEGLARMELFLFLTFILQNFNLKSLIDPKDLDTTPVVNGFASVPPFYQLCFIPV
CYP2C9 activ: activators of human CYP2C9; activation factor at 5 µM; P11712; 96,000 compounds, 1.4% hits; recombinant CYP2C9, luciferin-H conversion, luminescence; stronger effect = higher value; factor 1 = untreated enzyme, 0 = blocked;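 active = activation factor of 2 or more for CYP2C9 at a 5 µM dose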;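 also: 0 = sulfaphenazole-blocked wells and 1 = vehicle-only wells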
PostGolgi yeast: growth inhibition of a yeast mutant, post-Golgi transport screen | post-Golgi transport phenotypic cell assay | 98,000 compounds, 0.9% hits | inhibition, % at 10 µM;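 also: yeast cells grown in 1536-well plates; yeast grown about 18 h at 30C before absorbance read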
PostGolgi ctrl: growth of the yeast control strain, post-Golgi counter-screen | efflux-deficient yeast background strain, growth absorbance A615, 16 h | inhibition, % at 10 µM | 98,000 compounds, 5% hits
CYP2C19 act: activators of human cytochrome P450 2C19 | P33261 | recombinant CYP2C19, luciferin-H EGE luminescence; stronger effect = higher value; 0 = fully inhibited enzyme, 1 = untreated enzyme | activation factor at 5 µM | 96,000 tested, under 10 active | AID 1025;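 active = activation factor of at least 2 at 5 µM in the primary screen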;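 also: 0 = wells with 2.5 mM tranylcypromine and 1 = vehicle-only wells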
CYP2C9 inhib: human CYP2C9 inhibition; P11712; CYP2C9 Supersomes, luciferin-H conversion, luminescence; 96,000 compounds, 20% hits; inhibition, % at 5 µM; AID 777;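 active = blocking of liver enzyme CYP2C9 beyond about 50% at 5 µM, limit read from the data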
Numbers without * were called inactive; nt = not tested or not shown. Rule as the data show it, unless noted: active = inhibition above about 30%; inactive = the rest.

SMILES	CYP2C19 inh	CYP2C9 activ	PostGolgi yeast	PostGolgi ctrl	CYP2C19 act	CYP2C9 inhib
COc1cc(OC)c(C2N(C)c3ccccc3N2C)cc1OC	-16.3	1.2	-1.4	-5.7	1.2	-16.7
O=C(ON=C1CCN(S(=O)(=O)c2ccccc2)CC1)c1cccc(Cl)c1	nt	nt	-5.3	0.8	nt	nt
CCOc1ccccc1OCCOc1ccccc1CC	30.4	1	-13.9	16.7	0.7	1.8
COc1ccccc1-c1cc(C(F)(F)F)nc(S(=O)(=O)CCCC(=O)NC(C)C)n1	5.8	1	1.6	42.5*	0.9	4.3
COCCN(CCOC)c1ncc(Cl)c(C(=O)c2c(C)cc3ccccn23)n1	90.4*	1.6	-5.9	23.4	0.1	-58.9
CCOC(=O)C1CCN(C(c2cccs2)c2sc3nc(C)nn3c2O)CC1 (centres undefined)	65.1*	1	-2.9	1.1	0.3	-3.1
COCCNC(=O)CC(c1ccccc1)c1ccccc1	52.0*	0.6	-6.5	0.9	0.5	36.0
COCCNC(=O)c1cc2oc3ccccc3c2n1C	90.4*	0.2	-3.0	0.9	0.1	79.4*
Cc1cc(-c2ccccc2)nc(N(C)NC(=O)c2cccc(C(F)(F)F)c2)c1S(C)(=O)=O	15.4	0.9	-7.3	3.3	0.8	12.6
CCn1ncc(/C=N\NC(=O)c2csc3ccccc23)c1C	12.7	1.3	3.0	6.5	0.9	-31.7
CCNC(=O)NC(=O)C(C)Sc1nc2ccccc2n1CC(C)C (centres undefined)	18.7	1.3	-2.8	31.8*	0.8	-29.9
c1ccc(NCCCNc2ccccc2)cc1	98.2*	0.1	-8.1	22.8	0	86.0*
C=CCc1cc(/C=N\NC(=O)CSc2nnc(CCCc3ccc(OC)c(C)c3)o2)cc(OC)c1O	86.3*	0.2	-5.8	-1.5	0.1	83.3*
Cc1ccc(NC(=O)CSc2n[nH]c(-c3ccncc3)n2)cc1C	62.8*	0	0.6	-5.3	0.4	96.7*
COc1ccc(NC(=O)Nc2nnc(-c3ccccc3SCc3ccccc3)s2)cc1	5.3	0.9	-6.3	8.5	0.9	12.1
O=C(Cn1c(=O)n(Cc2ccco2)c(=O)c2c3c(sc21)CCCCC3)Nc1ccccc1	3.2	0.6	-2.7	5.9	1	42.8
CC(C)OC(=O)CN1C(=O)S/C(=C/c2ccc(N3CCCCC3)o2)C1=O	22.4	0.9	5.4	6.0	0.8	8.7
CCCc1nnc(NC(=O)c2c(O)c3c([nH]c2=O)CCCC3)s1	2.6	0.9	nt	nt	1	12.9
O=C(c1cc(-c2cccnc2)nc2ccc(Br)cc12)N1CCN(c2ncccn2)CC1	33.9	0.4	8.1	13.2	0.7	58.1*
COc1cccc(C2c3c(-c4cc(Cl)c(C)cc4O)n[nH]c3C(=O)N2Cc2cccnc2)c1 (centres undefined)	42.8	0.3	0.7	15.9	0.6	72.0*
CCC(C)Oc1nc(C)cc(C)c1S(=O)(=O)c1ccccc1C (centres undefined)	39.5	0.6	-6.2	15.9	0.6	37.5
Cc1sc2ncnc(NCC(C)(C)N3CCOCC3)c2c1C	21.7	1	-3.2	-2.7	0.8	4.5
COc1ccc(CCN2C(=O)c3[nH]nc(-c4ccccc4O)c3C2c2cccc(Cl)c2)cc1 (centres undefined)	35.0	0.4	6.6	23.8	0.7	62.5*
Cc1ccc(C2C(C(=O)c3cccs3)=C(O)C(=O)N2CCN2CCOCC2)o1 (centres undefined)	-16.6	1.2	3.1	-0.1	1.2	-16.9
O=C1C2C(C(=O)N1Cc1cccnc1)C1C=CC2C12CC2 (centres undefined)	65.9*	1	-10.2	-2.5	0.3	-1.0
SMILES	CYP2C19 inh	CYP2C9 activ	PostGolgi yeast	PostGolgi ctrl	CYP2C19 act	CYP2C9 inhib
Cc1ccc(-c2cnc(NC(=O)c3cccc(Br)c3)s2)c(C)c1	-2.9	0.7	-8.4	-2.1	1	33.4
O=[N+]([O-])c1ccc(Nc2nc(N/N=C\c3ccc4c(c3)OCO4)nc(N3CCCCC3)n2)cc1	9.6	0.6	17.1	8.0	0.9	37.6
O=P(O)(CCc1ccccc1)C(O)c1ccccc1 (centres undefined)	-9.8	1.1	-0.5	21.9	1.1	-10.9
COc1cccc(C2=NOC(C(=O)N3CCc4ccccc4C3)C2)c1 (centres undefined)	nt	nt	3.7	8.4	nt	nt
COc1ccc(N=C2C(=Nc3ccc(OC)cc3)N(c3ccc(N(C)C)cc3)C(=S)N2c2ccc(OC)cc2)cc1	2.5	1	-3.8	4.0	1	2.0
Brc1ccc(-c2nn3c(-c4ccncc4)nnc3s2)o1	68.8*	0.8	nt	nt	0.3	15.5
COc1ccc(C)cc1S(=O)(=O)N1CCN(Cc2ccccc2)CC1	96.0*	0.1	-4.7	-4.0	0	89.6*

Compound activity from PubChem BioAssay.
